Sfp PPTase inh: qHTS Assay for Inhibitors of Bacillus subtilis Sfp phosphopantetheinyl transferase (PPTase) | Biochemical Sfp PPTase activity, qHTS | Potency, µM, inactives show largest response in the series, negative = inhibition, actives largely listed as inhibitors | 310,000 tested, 3.5% active;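 further: the enzyme is Sfp with the accession as filed and its product quenches rhodamine fluorescence; potency means the concentration at half of the fitted maximal effect; 0% = enzyme reaction without inhibitor and -100% = no enzyme wells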
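Fluorescence-quenching assay: 15 nM Sfp-PPTase preincubated 15 min at room temperature with compound, then 5 uM rhodamine-CoA and 12.5 uM BHQ-2-labelled YbbR peptide added. Fluorescence (ex 525/em 598 nm) read at start and after 30 min; difference gives rate.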
KDM4E inh: qHTS Assay for Inhibitors of Human Jumonji Domain Containing 2E (JMJD2E). Lysine-specific demethylase 4E (Homo sapiens), B2RXH2. JMJD2E catalytic domain, FDH-coupled NADH fluorescence (FDH is formaldehyde dehydrogenase). Potency, µM (doses to about 57.1 µM), without a hit: top-dose activity change, negative = inhibition, hits mostly inhibitors. 230,000 tested, 1.6% active; active means well fitted inhibition curve with a large enough effect, not every such curve was filed as active; inconclusive means small, poorly fitted or top-dose-only effect, or another doubt; inactive means no such curve, though single readings can be large or run the other way;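 further: potency means the concentration at half of the fitted maximal effect; 0% = wells with enzyme and -100% = buffer wells without enzyme; nearly all actives have a fitted effect of over 50% in size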
miR-21 act: qHTS Assay for Modulators of miRNAs and/orActivators of miR-21 | 340,000 tested, under 10 active | HeLa miR-21 FLuc reporter, luciferase, 48 h | Potency, µM (series often up to 38.3 µM), inactives show at the top dose activity change, positive = activation, most hits filed as activators;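 further: % of control where 0% means no effect; miR-21 action dims this reporter so a rising signal means less miR-21 action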
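HeLa cells endogenously expressing miR-21, stably carrying CMV-driven firefly luciferase with a downstream miR-21 binding site, 2000 cells/well. Titrations up to approximately 40 uM, 48 hours; luciferase luminescence read.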
G9a inh: qHTS Assay for Inhibitors of Histone Lysine Methyltransferase G9a | G9a H3K9 monomethylation, AlphaScreen, 2 h | Histone-lysine N-methyltransferase EHMT2 (Homo sapiens), Q96KQ7 | AID 504332, 2011 | 350,000 tested, 8.8% active | Potency, µM (series often up to 102 µM), for inactives: top-dose activity, negative = inhibition, most hits filed as inhibitors; further: potency means the concentration at half of the fitted maximal effect; on the % scale 0 is the no-effect control and ±100 the full control effect; nearly all actives have a fitted effect of over 75% in size
Target sequence (Q96KQ7 913-1193 limits assumed): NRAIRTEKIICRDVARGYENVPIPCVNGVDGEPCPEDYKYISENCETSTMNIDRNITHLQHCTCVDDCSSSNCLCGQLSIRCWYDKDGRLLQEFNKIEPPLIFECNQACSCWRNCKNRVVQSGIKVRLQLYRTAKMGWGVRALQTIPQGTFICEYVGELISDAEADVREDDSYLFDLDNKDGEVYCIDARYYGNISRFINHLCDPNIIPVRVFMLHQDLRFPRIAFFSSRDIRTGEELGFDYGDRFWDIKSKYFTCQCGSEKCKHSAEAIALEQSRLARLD
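AlphaScreen detection with an anti-monomethyl H3K9 antibody quantified product after a 2 h room-temperature reaction containing 500 nM biotinylated H3K9 peptide, 20 µM SAM and 20 nM enzyme, which had been preincubated 15 min with compound.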
Lamin A splicing: qHTS Assay for Modulators of Lamin A Splicing; HeLa LMNA splicing GFP/RFP minigene ratio, 48 h; Potency, µM (top dose mostly 46.1 µM), inactives show at the top dose ratio change, negative = inhibition, most hits filed as inhibitors; 200,000 tested, 0.01% active; active means well fitted inhibition curve with a large enough effect in the signal ratio, with a control signal flat, not every such curve was filed as active; inconclusive means small, poorly fitted or top-dose-only effect, or effect the other way, or a change in a side signal; the % refers to the signal ratio; further: potency means the concentration at half of the fitted maximal effect; on the % scale 0 is the no-effect control and ±100 the full control effect
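Read-out is the ratio of GFP to DsRed2 object intensity, acquired by 488 nm laser-scanning cytometry on HeLa lamin A-EGFP minigene reporter cells. Compound incubation 48 hrs at 37 °C in Opti-MEM with 2% FBS; DMSO 0.5% final.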
ALDH1A1 block: qHTS Assay for Inhibitors of Aldehyde Dehydrogenase 1 (ALDH1A1). Aldehyde dehydrogenase 1A1 (Homo sapiens), P00352. Purified ALDH1A1, NADH fluorescence, propionaldehyde substrate. Potency, µM (highest dose often 75.3 µM), for the others: at the highest dose activity, negative = inhibition, hits mostly inhibitors. 220,000 tested, 7.3% active; active means well fitted inhibition curve with a large enough effect, not every such curve was filed as active; inconclusive means small, poorly fitted or top-dose-only effect, or another doubt; inactive means no such curve, though single readings can be large or run the other way;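 further: potency means the concentration at half of the fitted maximal effect; plate controls were no enzyme wells and a reference inhibitor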
Target sequence (P00352 whole entry, looked up): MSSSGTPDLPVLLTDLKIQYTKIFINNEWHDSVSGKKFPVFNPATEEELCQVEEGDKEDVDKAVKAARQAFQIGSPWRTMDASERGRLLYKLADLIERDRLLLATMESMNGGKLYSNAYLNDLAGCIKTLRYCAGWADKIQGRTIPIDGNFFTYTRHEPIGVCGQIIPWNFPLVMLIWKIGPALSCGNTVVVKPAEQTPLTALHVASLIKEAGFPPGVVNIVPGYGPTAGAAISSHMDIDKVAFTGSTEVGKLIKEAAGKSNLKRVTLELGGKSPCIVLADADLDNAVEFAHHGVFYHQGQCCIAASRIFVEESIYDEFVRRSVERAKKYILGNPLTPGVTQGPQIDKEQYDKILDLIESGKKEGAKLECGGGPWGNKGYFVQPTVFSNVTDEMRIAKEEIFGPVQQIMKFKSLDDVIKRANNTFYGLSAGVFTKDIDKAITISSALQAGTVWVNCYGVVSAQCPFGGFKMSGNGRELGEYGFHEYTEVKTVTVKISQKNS
Starred values were filed as active, the others as inactive; ? = inconclusive; . = no result shown; [ ] = dose if it differs, or a comment. Sampled rows, rich in hits. Any-hit rate of the full collection: about 13%. Unless noted, the call rests on the fitted dose curve; in most records, active means well fitted curve in the direction sought with a large enough effect; inconclusive means small, poorly fitted or top-dose-only effect, or another doubt; inactive means no such curve, though single readings can be large; an effect the other way counts as inactive or inconclusive.

SMILES	Sfp PPTase inh	KDM4E inh	miR-21 act	G9a inh	Lamin A splicing	ALDH1A1 block
Cc1nn(Cc2ccccc2)c(C)c1CNC(=O)[C@H](C)N=C1NS(=O)(=O)c2ccccc21	.	.	.	-5.3%[12.7 µM]	.	.
COc1ccc(CCNC(=O)C2=C(C)C(=O)OC23CCCCC3)c(OC)c1	.	.	3.5%	-24.8%[59 µM]	.	.
Cc1cc(C)n(C)c(=O)c1C#N	10.4%	-23.2%	-1.0%	-10.2%	-4.0%[46 µM]	-5.6%
Cc1ccc2c(CC(=O)Nc3cc(C(F)(F)F)ccc3Cl)coc2c1C	.	.	4.2%	-1.0%[59 µM]	.	.
CN(C)CCN(Cc1ccco1)C(=O)c1cc2c(s1)-c1ccccc1OC2	.	.	?	7.4%[59 µM]	.	.
O=C(c1cccs1)N1CCCc2cc(NS(=O)(=O)c3cc(F)ccc3F)ccc21	.	.	-9.1%	2.8%[59 µM]	3.5%[46 µM]	.
Cc1c(Br)c([N+](=O)[O-])nn1CC(=O)NCCc1c[nH]c2ccccc12	8.2%	1.5%	1.8%	-32.9%	.	2.1%
O=C(NCc1ccc(Cl)cc1)C1CCN(c2nn3cc(-c4ccc(F)cc4)nc3s2)CC1	.	.	-22.5%	3.8%[59 µM]	?	.
Cc1cccc(C(=O)OCC(=O)Nc2ccc(N3CCCCC3)cc2)c1O	2.9%	-1.7%	-1.7%	?	1.2%	10.9%
C=CCn1cnc2c(c1=O)c1nc3ccccc3nc1n2/N=C/c1cccc(OC)c1	-20.2%	?	2.5%	8.6%[2.33 µM]	?	11.2µM*
CC1/C(=N/O)CC(c2ccco2)NC1c1ccco1 (stereo not drawn)	-5.7%	8.4%	0.5%	10.9%[59 µM]	-3.3%	-5.9%
Cc1ccn2c(=O)c(C(=O)NCCc3ccc(S(N)(=O)=O)cc3)c(O)nc2c1	.	.	0.2%	-42.8%[59 µM]	.	.
Cc1nnc(SCC(=O)N(C)CC(=O)Nc2ccccc2Cl)s1	.	.	.	50.1µM*	.	.
COc1cccc(C2C=C(Nc3ccccc3)C(=O)N2c2ccccc2)c1 (stereo not drawn)	63.1µM*	?	-26.9%	44.7µM*	4.5%	?
O=C(O)CSc1nnc(COc2ccc([N+](=O)[O-])cc2)n1-c1ccccc1	19.0%	-16.1%	4.9%	2.1%	10.0%[46 µM]	20µM*
COc1ccccc1CN1COc2ccc3c(oc(=O)c4ccccc43)c2C1	.	.	-6.8%	0.794µM*	.	.
CC1=C(c2ccc(C)cc2)S(=O)(=O)N(Cc2ccc(C(=O)Nc3ccc(F)cc3C)cc2)C1=O	.	.	3.6%	17.2%[59 µM]	?	.
CCCCn1nc(C(=O)N(C)CC(=O)Nc2cccc(F)c2)c2ccccc2c1=O	.	.	.	35.5µM*	.	.
COc1ccc(/C=N/Nc2ccc(C(=O)O)cc2)cc1OC	5.0%	-15.0%	-1.4%	-35.7%	.	.
O=C(NCc1ccco1)c1cc2cc(Br)ccc2o1	20µM*	.	-38.4%	8.91µM*	.	.
O=c1cnc2cnc(N3CCNCC3)nc2n1C1CC1	26.6%	.	.	4.6%[0.501 µM]	-0.6%	?
CC1CC(C)CN(c2nc(N(C)c3ccccc3)nc(N)c2[N+](=O)[O-])C1 (stereo not drawn)	5.1%	-1.3%	8.0%	10µM*	.	.
CCOc1cc(N2CCOCC2)c(OCC)cc1NC(=O)c1ccc2ccccc2n1	?	-17.2%	-19.2%	17.8µM*	?	-7.6%
CCCCNC(=O)CSc1nc2n[nH]c(C)c2c(=N)n1-c1ccccc1CC	.	.	-16.1%	3.8%[59 µM]	-4.2%[46 µM]	.
CCOc1ccccc1NC(=O)c1nc(SC(C)C)ncc1Cl	.	.	5.7%	55.6%[59 µM]	.	.
SMILES	Sfp PPTase inh	KDM4E inh	miR-21 act	G9a inh	Lamin A splicing	ALDH1A1 block
N#CC1=C(N)OC2=C(CN(Cc3ccccc3)C/C2=C\c2cccnc2)C1c1cccnc1 (stereo not drawn)	-23.4%	?	-8.7%	?	-17.6%	1.26µM*
O=C(CSc1nnc(-c2ccccc2Br)o1)N1CCN(C(=O)c2ccco2)CC1	-18.8%	-4.6%	-9.8%	-12.0%[59 µM]	?	8.91µM*
O=C1CC(SCc2nc3ccccc3[nH]2)C(=O)N1c1ccc(F)c(Cl)c1 (stereo not drawn)	-17.2%	?	-3.9%	39.8µM*	8.8%	5.01µM*
COc1ccccc1-c1nnc(C2CCN(S(=O)(=O)c3ccc(CC(C)C)cc3)CC2)o1	.	.	19.0%	1.6%[59 µM]	.	.
c1ccc2c(c1)c1c3n2CCNC3CCC1 (stereo not drawn)	79.4µM*	0.2%	-10.7%	?	-4.2%	?
Cc1cc(-c2nc3ncccc3o2)ccc1NC(=O)COc1cc(C)c(Cl)c(C)c1	.	.	-4.0%	-32.9%[59 µM]	.	.
c1csc(CNc2ccc3c(c2)OCCO3)c1	-5.6%	?	-14.1%	3.55µM*	2.9%	?
COc1ccc(C(=O)/C=C/c2ccccc2)cc1	-13.1%	-1.9%	.	-2.7%[2.33 µM]	.	17.8µM*
CNC(=S)N(CCc1c(C)[nH]c2ccc(C)cc12)Cc1ccc(OC)c(OC)c1	-12.8%	-25.9%	1.9%	50.1µM*	?	4.3%
CCC(C)c1ccc(NC(=O)c2c([N+](=O)[O-])cnn2CC)cc1 (stereo not drawn)	8.7%	.	-13.0%	.	.	.

Bioassay records: PubChem BioAssay, National Center for Advancing Translational Sciences (NCATS)
